Test results published in the supplement of paper PMC6522484.
± gives the standard deviation of the averaged measurements.

Key:
DLD1 [1] = experiment: cell viability (CellTiter-Glo) relative to plate median (fraction of plate median); higher = more viable cells; conditions: 5 µM; treatment time 24 h; reporter: 7TFP
How it was run: (§1)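 Colorectal cancer lines with stably integrated lentiviral TCF/Wnt firefly luciferase reporters received library compounds at a final 5 µM, 24 h after seeding into 384-well plates, for a 24 h exposure. Reported figures are plate-median-normalised firefly luciferase or CellTiterGlo luminescence per well. They average two independent replicates.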

HCT116 = experiment: as above; conditions: 5 µM; treatment time 24 h; reporter: TCF4/Wnt
How it was run: as §1

SW480 [2] = experiment: as above; conditions: 5 µM; treatment time 24 h; reporter: 7TFP
How it was run: as §1

DLD1 [3] = experiment: TCF/Wnt firefly luciferase reporter signal relative to plate median (fraction of plate median); higher = higher Wnt reporter signal; conditions: 5 µM; treatment time 24 h; reporter: 7TFP
How it was run: as §1

SW480 [4] = experiment: as above; conditions: 5 µM; treatment time 24 h; reporter: 7TFP
How it was run: as §1

Compound	cell viability (DLD1 [1])	cell viability (HCT116)	cell viability (SW480 [2])	TCF/Wnt firefly luciferase reporter signal (DLD1 [3])	TCF/Wnt firefly luciferase reporter signal (SW480 [4])
C[C@]12CCC(=O)C=C1C=C[C@@H]1[C@@H]2CC[C@@]2(C)[C@H]1CC[C@@]21CCC(=O)O1	0.884 ± 0.075	0.899 ± 0.049	0.969 ± 0.044	1.1 ± 0.071	1.025 ± 0.0071
C=CC1=C(C)c2cc3[nH]c(cc4nc(cc5[nH]c(cc1n2)c(C)c5CCC(=O)O)C(CCC(=O)O)=C4C)c(C)c3C=C	1 ± 0.028	0.964 ± 0.12	0.963 ± 0.053	0.967 ± 0.027	0.992 ± 0.0057
COc1cc(C2Oc3cc([C@H]4Oc5cc(O)cc(O)c5C(=O)[C@@H]4O)ccc3OC2CO)ccc1O (stereo not given in full)	1.09 ± 0.042	1.12 ± 0.16	1.02 ± 0.014	0.993 ± 0.081	0.967 ± 0.2
NCCCCN	0.96 ± 0.047	0.983 ± 0.02	0.97 ± 0.057	1.18 ± 0.15	1.1 ± 0.05
Oc1c(I)cc(I)c2cccnc12	0.992 ± 0.11	0.931 ± 0.035	0.939 ± 0.016	0.928 ± 0.026	0.984 ± 0.14
CC1CCC(C(C)C)C(O)C1 (stereo not given)	1.05 ± 0.1	1.04	1.02 ± 0.066	1.09 ± 0.035	1.01 ± 0.09
O=C(O)/C=C(\CC(=O)O)C(=O)O	1.05 ± 0.014	0.98 ± 0.018	1 ± 0.011	1.11 ± 0.035	0.978 ± 0.059
COc1ccc(-c2coc3cc(OC(C)=O)cc(OC(C)=O)c3c2=O)cc1	1.01 ± 0.023	0.994 ± 0.079	0.976 ± 0.0057	1.34 ± 0.3	1.23 ± 0.16
CN/C(=N\CCSCc1nc[nH]c1C)NC#N	1.04 ± 0.021	1.12 ± 0.042	1.04 ± 0.021	1.12 ± 0.18	1.06 ± 0.042
COc1ccc(C2CNC(=O)C2)cc1OC1CCCC1 (stereo not given)	0.992 ± 0.011	0.989 ± 0.059	0.968 ± 0.0099	1.04 ± 0.18	1.06 ± 0.021
O=c1[nH]cnc2c1ncn2[C@@H]1O[C@H](CO)[C@@H](O)[C@H]1O [Inosin]	0.943 ± 0.12	0.91 ± 0.15	0.971 ± 0.013	0.67 ± 0.24	0.999 ± 0.13
CC1=CC(=O)CC(C)(C)C1(O)/C=C/C(C)=C\C(=O)O (mixture of isomers) [ABSCISIC ACID (cis,trans; )]	1.05 ± 0.021	1.1 ± 0.021	1.03 ± 0.064	1.08 ± 0.092	1.18 ± 0.13
Oc1c(Cl)cc(Cl)cc1Sc1cc(Cl)cc(Cl)c1O	1.03 ± 0.058	1.01 ± 0.022	0.99 ± 0.043	0.979 ± 0.059	0.959 ± 0.048
CCCCCCNC(=O)n1cc(F)c(=O)[nH]c1=O	1.06 ± 0.042	0.925 ± 0.13	1.04 ± 0.014	0.971 ± 0.13	1.08 ± 0.078
Cn1c(=O)[nH]c2ncn(C)c2c1=O	0.987 ± 0.13	1.04 ± 0.021	1.02	1.05 ± 0.13	1.02 ± 0.072
CC(=O)Nc1ccc(O)cc1	0.935 ± 0.028	0.948 ± 0.14	0.996 ± 0.02	0.923 ± 0.12	1.05 ± 0.071
C[C@@H]1CC[C@H]2[C@](C)(CO)[C@@H](O)CC[C@]2(C)[C@@]12CC[C@@](CO)(CCO)O2	0.994 ± 0.052	1.02 ± 0.049	0.9945 ± 0.0078	1.01 ± 0.043	1.02 ± 0.014
O=C1c2ccc(O)c(O)c2C(=O)c2c(O)ccc(O)c21	0.966 ± 0.048	0.877 ± 0.023	0.964 ± 0.03	1.09 ± 0.092	1.1 ± 0.085
C[C@@H]1Cc2cc(O)cc(O)c2C(=O)O[C@H](C)CC(=O)O[C@H](CO)CC(=O)O[C@H](C)Cc2cc(O)cc(O)c2C(=O)O[C@H](C)CC(=O)O1	1.04 ± 0.11	1.14 ± 0.035	1.01 ± 0.062	0.938 ± 0.028	1.05 ± 0.05
Cc1onc(-c2ccccc2Cl)c1C(=O)N[C@@H]1C(=O)N2[C@@H]1SC(C)(C)[C@@H]2C(=O)O	1.02 ± 0.17	1.02 ± 0.06	0.994 ± 0.037	1.02 ± 0.035	0.952 ± 0.058
CN(C)c1nc(N(C)C)nc(N(C)C)n1	0.976 ± 0.076	0.97 ± 0.057	1.05	1.03 ± 0.035	1.01 ± 0.09
CCC[C@H](N[C@@H](C)C(=O)N1[C@H](C(=O)O)C[C@@H]2CCCC[C@@H]21)C(=O)OCC	1.03 ± 0.05	1.08 ± 0.035	0.961 ± 0.037	0.982 ± 0.025	1.08 ± 0.078
C/C=C(\C)C(=O)O[C@@H]1c2c(ccc3ccc(=O)oc23)OC(C)(C)[C@@H]1OC(C)=O	0.969 ± 0.011	0.92 ± 0.029	0.926 ± 0.047	0.997 ± 0.075	1.09 ± 0.057
CC(=O)N[C@@H](CC(C)C)C(=O)O	1.04 ± 0.014	1.04 ± 0.093	0.966 ± 0.062	1.03 ± 0.18	1.13 ± 0.057
CC(=O)OC1CCC2(C)C3=C(CC[C@H]2C1(C)C)[C@@]1(C)CC[C@@H]([C@@H](C)CCC=C(C)C)[C@]1(C)CC3 (stereo not given in full)	1.04 ± 0.097	1 ± 0.064	0.961 ± 0.0014	1.06 ± 0.17	1.11 ± 0.014
Cn1c(=O)c2nc[nH]c2n(C)c1=O	0.996 ± 0.13	1.04 ± 0.021	1.07 ± 0.035	1.19 ± 0.014	0.986 ± 0.077
